# Experimental data as given in the supplement of paper PMC11417369.
# ± gives the standard deviation of the averaged measurements. The full ranking holds about 25,000 sequences; the median of “ln(normalized median fluorescence intensity)” is about 8.6, and the highest 2% start at about 10. Shown is part of a subset that was picked to be rich in the highest values.
# Tested on: PfAP2-EXP AP2 domain (GST-tagged)
# Assay: gcPBM binding intensity (ln(normalized median fluorescence intensity)); higher = stronger DNA binding
# Summary of the method: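 Each value is the highest Masliner-normalised natural-log median intensity across replicate spots of either orientation of a probe. The probes were primer-extended double-stranded 36-bp intergenic genomic sequences on an Agilent 4 × 180k array, alongside negative controls, exposed for 1 h to GST-tagged P. falciparum DNA-binding domains expressed in E. coli. Bound protein was picked up with Alexa488 anti-GST antibody and scanned at 488 nm.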
row,Sequence,gcPBM binding intensity (ln)
1,TTTTTATTTATATGATACTTATATATATATATATAT [CACACA_negctrl_site462],10.2 ± 0.16
2,AATTAAATTATAAGCACACACATATATATATATATA [CACACA_site3351],10.2 ± 0.32
3,TATAAATGATTAATTTGTACATATTTTACTTAATTG [XGTACX_site5271],8.18 ± 0.37
4,GTATAAAAGTTATATACACACAACAGAATTACATAT [CACACA_site6212],8.68 ± 0.49
5,CATATTAGGACAAAGTGTACATATATATATATATAT [XGTACX_site1172],10.3 ± 0.27
6,AAAAATGGTGTTAACACACACATATATATATATATA [CACACA_site571],10.2 ± 0.17
7,ATTTTTTTCTTTTCTTTTTTCTTTTTTTTTTTTGGT [CACACA_negctrl_site1146],8.35 ± 0.61
8,TATTTGTTGTGAGTCACACATATATATATATATATA [CACACA_site4240],10.3 ± 0.42
9,AAATCGAACAAATTATGTACTAAAAAAAAAATTTAT [XGTACX_site6399],8.39 ± 0.4
10,TTTTGCTTTTTTTTTCTTTTTTGTTTTATATATATT [CACACA_negctrl_site103],8.51 ± 0.53
11,TACTTACACTGTTTTTGTACTTATTTCCCTTTTATT [XGTACX_site2158],9.12 ± 0.6
12,TATTTTAACTTCTCATGTACATATATTATGTCTATA [XGTACX_site249],9.01 ± 0.39
13,AAAAAAACACACACATATATATATATATATATATAT [GTGCAC_negctrl_site498],10.2 ± 0.41
14,TATATTTATACAATATGTACATATTATATATATATA [XGTACX_site3098],9.57 ± 0.26
15,AATAATTTTTTAAACACACACACATATATATATATA [CACACA_site95],10.1 ± 0.3
16,TTGTAAGAAAAACACACACACACATATATATATATA [CACACA_site795],10.1 ± 0.23
17,ATATATATATATAACACACGCAAAAAAATTAAATAA [CACACA_site1400],9.96 ± 0.11
18,TATGAACACCCAAATACACACACTCAAAAAAAAAAA [CACACA_site5466],8.4 ± 0.32
19,TATATTAAGAAACACACACACATATATATATATATA [CACACA_site1609],10.2 ± 0.3

row,Sequence,gcPBM binding intensity (ln)
1,TAATAATTAATTAATATAATATTTTTTCATAATTAT [XGTACX_negctrl_site602],8.22 ± 0.4
2,AACAAATACAGACACACACACACACTAATAAAAAAA [CACACA_site8067],8.66 ± 0.52
3,TTTAATCAATGATTTAATGAAAAAAGCAAAAAAAAA [GTGCAC_negctrl_site213],8.38 ± 0.45
4,TTTTTTTTTTTGTTTTGTACATAAATTGCAACCAAT [XGTACX_site8949],8.73 ± 0.57
5,ATGATATTATAAAAAAGTACATATGTATATAATTAT [XGTACX_site7652],8.88 ± 0.45
6,TTTAAGCGTTCACTGCTGCACTTTTATGTTGTGACC,8.71 ± 0.51
7,CAATTAAAAAATAATACATGCATATAAATAGATATT [TGCATGCA_site427],8.71 ± 0.38
8,TTTGTAACTTCTTTCACACATATATATATATATATA [CACACA_site5603],10.3 ± 0.47
9,ATTTATATATATATAGGTACACATATTTATATATAA [XGTACX_site8487],8.23 ± 0.2
10,TTTTTTTTGTAGAATTGTACTTATAAAATATATATA [XGTACX_site2116],8.19 ± 0.34
11,ATAAAATAAAATTGGTGTACTTTTGATAAAATAAAA [XGTACX_site4264],8.24 ± 0.28
12,TAAAATTTACAACACTGTACTTGAATTTATCTTTAA [XGTACX_site241],8.25 ± 0.37
13,AACATATTTATATACACACACATATTTATATGAAAT [CACACA_site6268],8.39 ± 0.33
14,GTGAATATTAAAAAATGTACACAATTATATGTATAT [XGTACX_site4834],8.49 ± 0.28
15,TATATATATATGTGTACACATGTCGCATTTTTTTAT [CACACA_site4648],10 ± 0.26
16,TTAACCTTTATATAATACGTATCATCCTCATATATA [CACACA_negctrl_site86],8.95 ± 0.61
17,TTTAATAATATAATGTGTACTTAAAAATTTATATAT [XGTACX_site5821],8.29 ± 0.21
18,CATAATATATATTGAGCATGCTACTATTGTTAGAAA [TGCATGCA_site740],9 ± 0.31
19,AAAAAAAAAAAAAAAAAAAAAAAAAAAATTCTATAT [GTGCAC_negctrl_site468],9.28

row,Sequence,gcPBM binding intensity (ln)
1,AAAAAAATATATATATATATATATATATATATATAT [TGCATGCA_negctrl_site7],10.1 ± 0.26
2,ACACATACATACATATGTACATATATACATATATAC [XGTACX_site5559],8.84 ± 0.26
3,ATTCTTTATTATTCGCCACACACATATATATATATA [CACACA_site9009],10.2 ± 0.28
4,ATAAAATCAAAATATACACACAAGGGGGAAAATCAA [CACACA_site2809],8.96 ± 0.42
5,CAACGATACAAAAAAGGTACACATATATATATATAT [XGTACX_site8688],10.2 ± 0.47
6,TAAACCAAAAAAAGTAGTACAAATATTATAAAAAAA [XGTACX_site8497],8.69 ± 0.39
7,GTAAATACACATATGTGTACATATATATATATATAT [XGTACX_site3696],10.2 ± 0.35
8,AAAAAAAAAAAAAAAACACACATGTATACTAGAATA [CACACA_site7108],8.67 ± 0.31
9,TAAATAAATACATACACACACATACATATATATATA [CACACA_site3129],9.86 ± 0.26
10,TTATACAACAAGAAAATTATAAAATGTAACATATAT [GTGCAC_negctrl_site406],8.53 ± 0.42
11,ATATAAGTACGGCATGCATGCACATTTTTTTATTCC [TGCATGCA_site101],10.3 ± 0.23
12,TATAAATAAATACATACACACACATACATATATATA [CACACA_site9024],8.71 ± 0.38
13,TCATATGTTAAATGATGTACATTTAATATAAATAAA [XGTACX_site900],8.38 ± 0.15
14,TCTGTAAAGTAATGGACACACAATATATCCATTTAT [CACACA_site1536],8.35 ± 0.35
15,TACACAAGGGGAAAAATATATATATATATATATATA [TGCATGCA_negctrl_site217],10.2 ± 0.57
16,ATATATATATATATATGTACATACATACATAGAACT [XGTACX_site2214],10.4 ± 0.3
17,TGTATATTTGTTGTTACACACATATATTTTTTTTTT [CACACA_site128],8.53 ± 0.3
18,ACAAAAAAATGAAAAGAAAAAGATATACCCCAATAT [CACACA_negctrl_site509],8.99 ± 0.8
19,ATAAATATAAATATATGTACATATATATATATATAT [XGTACX_site7433],10.2 ± 0.15
